Data on 29 compounds can be found in PubChem BioAssay (NCATS).

Unmarked numbers belong to inactive results. Results filed as inconclusive are left out. Activity calls are given as the source filed them. Calls come from the whole dose curve; as a rule, active = well fitted curve in the direction sought with a large enough effect; inconclusive = small, poorly fitted or top-dose-only effect, or another doubt; inactive = no such curve, though single readings can be large; an effect the other way counts as inactive or inconclusive. Where a SMILES comes first, the peptide text is derived from it. The star is where a group is joined. Hexanoyl = CCCCCC(=O)*
Potency is the fitted concentration of half-maximal effect.

One experiment concerns the target Luciferin 4-monooxygenase (Photinus pyralis) (UniProt P08659). The experiment in a line: Primary firefly luciferase (FLuc) qHTS assay for identification of artifact compounds. (AID 1845220).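 For activity change, negative = inhibition: plate controls were DMSO vehicle for no effect and no enzyme for full effect.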 Note: nearly all actives have a fitted effect of over 60% in size. The following applies: purified firefly luciferase, luminescence, 5 min; series mostly up to 54.1 µM; activity change, negative = inhibition: at the top concentration. Put shortly:
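FLuc 10 nM; luciferin 10 uM; ATP 10 uM; Tris-acetate pH 7.6, Mg-acetate 10 mM; 15 min RT preincubation; 5 min reaction; luminescence.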
(In general: qHTS replaces the single test concentration by a dilution series.)
Consider `CC1CC(=O)C2C(O)(C1)CC(O)C13OC1c1c(O)cccc1C(=O)C23O` (centres undefined), for which the “activity change, negative = inhibition” value is 1.32%.
With `Cc1c(-c2ccc3c(c2)OCO3)oc2ccc(C(O)C(C)O)cc12` (centres undefined), the Potency is 1.17 µM (active).
For the compound `C=C[C@H]1[C@H](O[C@@H]2O[C@H](CO)[C@@H](O)[C@H](O)[C@H]2O)OC=C(C(=O)OC)[C@H]1CCO`, the “activity change, negative = inhibition” value was 1.85%.
Take `C[C@]1(OC(=O)/C=C/c2ccccc2)C[C@@H](O)[C@]2(O)C=CO[C@@H](O[C@@H]3O[C@H](CO)[C@@H](O)[C@H](O)[C@H]3O)[C@@H]21`: the “activity change, negative = inhibition” value was 1.67% [at 25.7 µM].
As for `COC(=O)C1=CO[C@@H](O[C@@H]2O[C@H](CO)[C@@H](O)[C@H](O)[C@H]2O)[C@@H]2[C@@H](C)[C@@H](O)C(O)[C@H]12` (some centres undefined), the “activity change, negative = inhibition” value is 0.657% [at 25.7 µM].
Consider `CC1(C)CCC2(C(=O)O)CCC3(C)C(=CCC4C5(C)CCC(O)C(C)(CO)C5C(O)CC43C)C2C1` (centres undefined), for which the “outcome” value is “inactive [at 25.7 µM]”.
Turning to `CC(=O)c1ccc(O[C@@H]2OC[C@@H](O)[C@H](O)[C@H]2O[C@]2(CO)O[C@H](CO)[C@@H](O)[C@@H]2O)c(O)c1`, the “activity change, negative = inhibition” value is -0.714% [at 25.7 µM].
On the same count and under the same terms, under `CC(C)(O)C1OC1C1=CC(=O)C2(C)OC2C1O` (centres undefined) stands 3.48%.
On to `COCCCc1sc(-c2ccccc2)nc1C(=O)Nc1ccccc1-c1nc2cc(CN3CCCC3)cnc2s1`, for which the “outcome” value is “inactive [at 25.7 µM]”.
Turning to `C=C[C@H]1[C@H](O[C@@H]2O[C@H](CO)[C@@H](O)[C@H](OC(=O)/C=C/c3ccc(O)c(OC)c3)[C@H]2O)OC=C2C(=O)OCC[C@]21O`, the “outcome” value was “inactive [at 25.7 µM]”.
As to `C[C@H](/C=C/[C@@]1(O)[C@H](C)CC(=O)CC1(C)C)O[C@@H]1O[C@H](CO[C@@H]2OC[C@@H](O)[C@H](O)[C@H]2O)[C@@H](O)[C@H](O)[C@H]1O`, the “activity change, negative = inhibition” value was 1.38% [at 25.7 µM].

Tested on in a further experiment: not listed separately
The experiment in a line: Primary fluorescence-based thiol-reactive (MSTI) qHTS assay for identification of artifact compounds. (AID 1845221).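 For activity change, negative = thiol reactive: thiol-reactive compounds lower the probe fluorescence signal.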 Note: nearly all actives have a fitted effect of over 65% in size. The following applies: MSTI thiol-reactivity probe, 1 h; series mostly up to 53.8 µM; activity change, negative = thiol reactive: at the top concentration. Put shortly: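 In PBS pH 7.4 with 2% DMSO, each compound met 4 uM MSTI for one hour at ambient temperature, shielded from light, before fluorescence detection.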
As to `C=C1CC[C@]2(C(=O)O[C@@H]3O[C@H](CO)[C@@H](O)[C@H](O)[C@H]3O)CC[C@]3(C)C(=CCC4[C@@]5(C)C[C@H](O)[C@@H](O[C@@H]6O[C@H](C(=O)O)[C@@H](O)[C@H](O)[C@H]6O)[C@](C)(C=O)C5CC[C@]43C)C2C1` (some centres undefined), the activity change, negative = thiol reactive was 113% [at 11.5 µM].
For `O=C(O)C1(c2ccc(-c3ccc(Cl)c(Cl)c3)c(F)c2)CC1`, the “activity change, negative = thiol reactive” value was 176%.
`COc1ccc(Oc2c(Cl)cnn(C3c4ccccc4-c4ccccc43)c2=O)cc1`: the “activity change, negative = thiol reactive” value is -0.796%.
With `COc1c(-c2ccc(O)cc2)cc(OC)c2c1oc1cc(O)c(OC3OC(CO)C(O)C3O)cc12` (centres undefined), the Potency is 4.62 µM (active).
In the case of `N=C(N)c1ccc2nc(-c3cc(CC(=O)NC(CC(=O)O)C(=O)O)cc(-c4cc(S(N)(=O)=O)ccc4O)c3O)[nH]c2c1` (centres undefined), the Potency was 2.12 µM (active).
For the compound `CC1=C2CC(=O)C(C)CC/C=C(\C)CC2(O)OC1=O` (centres undefined), the “activity change, negative = thiol reactive” value is -7.93%.
For the compound `C=C(COC(=O)CC(C)C)C1Cc2cc(C(C)=O)ccc2O1` (centres undefined), the “activity change, negative = thiol reactive” value was -7.52%.
Regarding `C/C=C/C=C/C=C/C(=O)O[C@@H]1[C@@H](OC)C2=C(C(=O)N(C(CCC(=O)O)C(=O)O)C2)[C@@]2(C)CCCC(C)(C)[C@H]12` (some centres undefined), the “activity change, negative = thiol reactive” value is 31.6% [at 25.6 µM].
With `CCCCCC(=O)N1CCC[C@H]1C(=O)N[C@@H](Cc1ccc(O)cc1)C(=O)OC` (Hexanoyl-Pro-Tyr-OMe), the “activity change, negative = thiol reactive” value was 55.4%.
As to `CC1OC(OC2C(OC(=O)[C@]34CCC(C)(C)C[C@H]3C3=CCC5[C@@]6(C)CC[C@H](OC7OC(C(=O)O)C(O)C(O)C7O)C(C)(C)C6CC[C@@]5(C)[C@]3(C)CC4O)OC(CO)C2O)C(O)C(O)C1OC1OCC(O)C(O)C1O` (some centres undefined), the activity change, negative = thiol reactive is 111% [at 11.5 µM].
The same measure, in the same setting: the figure for `Cc1cc(CO)c(O)c(C(=O)CC2CC(=O)NC(=O)C2)c1` is -16.2%; for `CC(C)(O)C1CCC2(C)CCCC(C)(O)C2C1` (centres undefined) it is 21.1%.
In the case of `CC1(C)C=Cc2c(ccc3c2[N+]([O-])=C2C3(O)CC34NC(=O)C5(CCCN5C3=O)CC4C2(C)C)O1` (centres undefined), the Potency is 4.12 µM (active).
Consider `CC(C)c1ccc2c(c1)CCC1[C@](C)(C(=O)O)CCC[C@]21C` (some centres undefined), for which the “activity change, negative = thiol reactive” value was 21.7%.
For the compound `CC(C)(CC(=O)N1CCCC1)NCC(=O)N1C[C@@H](F)C[C@H]1C#N`, the “activity change, negative = thiol reactive” value was -5.84%.
On to `CC(C)=CC[C@H]1O[C@]2(O)C([C@H]3CCC4[C@@]5(C)CC[C@H](O[C@@H]6O[C@H](CO)[C@H](O)[C@H](O[C@@H]7O[C@H](CO)[C@@H](O)[C@H](O)[C@H]7O)[C@H]6O[C@@H]6O[C@@H](C)[C@H](O)[C@@H](O)[C@H]6O)C(C)(C)C5CC[C@@]4(C)[C@]3(C)[C@H]2O)[C@@]1(C)O` (some centres undefined), for which the activity change, negative = thiol reactive was 12.2% [at 11.5 µM].
On to `N[C@@H](CCNCc1ccc(Cl)cc1)C(=O)N1CCCCC1`, for which the “activity change, negative = thiol reactive” value is -18.4%.
For `O=C(OCC(O)CO[C@@H]1O[C@H](C(=O)O)[C@@H](O)[C@H](O)[C@H]1O)c1ccccc1` (some centres undefined), the Potency is 6.56 µM (active).
